This note sets out measurements from PubChem BioAssay (NCATS).

Results filed as inconclusive are left out. The source made the active and inactive calls. Calls come from the whole dose curve; as a rule, active = well fitted inhibition curve with a large enough effect; inconclusive = small, poorly fitted or top-dose-only effect; inactive = flat fitted curve, though single readings scatter.
% is set by controls: 0 for no effect and ±100 for the full control effect.

The target of this assay is Calcium and integrin-binding protein 1 (Homo sapiens) (UniProt Q99828). Briefly: Primary qHTS for Identification of Calcium Integrin Binding Protein 1 (CIB1) Competitor (AID 1508620).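 Note: GST tagged CIB1 binding a fluorescein labelled alphaIIb integrin peptide tracer; top concentration of the series differs between compounds.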 The following applies: CIB1-GST / FITC-alphaIIb peptide fluorescence polarization; series mostly up to 114 µM; activity change, negative = inhibition: at the top concentration. A digest of the protocol: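 CIB1-GST (1 uM final) and compound incubated 15 min at room temperature before adding FITC-alphaIIb peptide tracer (100 nM final). Competition for binding read by fluorescence polarization (ex 480, em 540) after another 15 min at room temperature.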
Calcium and integrin-binding protein 1 (Homo sapiens), sequence (Q99828 whole entry, looked up): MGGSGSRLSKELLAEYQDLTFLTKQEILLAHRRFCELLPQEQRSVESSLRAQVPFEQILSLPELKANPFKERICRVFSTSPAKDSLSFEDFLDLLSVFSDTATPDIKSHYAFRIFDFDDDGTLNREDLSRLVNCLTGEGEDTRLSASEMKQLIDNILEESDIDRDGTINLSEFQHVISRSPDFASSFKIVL
A general note: In qHTS, concentration-response curves come from the screen itself.
As for `O=C(Nc1ccc2ccccc2c1)Nc1nnc(-c2ccc(F)cc2)s1`, the “activity change, negative = inhibition” value is -2.18% (inactive).

In the case of `COc1ccccc1NS(=O)(=O)c1cc(NC(=O)c2ccccc2)ccc1N1CCCC1`, the “activity change, negative = inhibition” value is -2.78% (inactive).

Turning to `c1nc(NCc2ccc3c(c2)OCO3)c2cc(-c3ccc4c(c3)OCCO4)ccc2n1`, the “activity change, negative = inhibition” value was -4.21% (inactive).

As to `Cc1cc2c(s1)c1cnn(Cc3c(F)ccc(C)c3F)c(=O)c1n2C`, the “activity change, negative = inhibition” value was 0.24% (inactive).

For `COc1ccc(C2Nc3ccccc3C(=O)N2Cc2ccccc2C(F)(F)F)cc1COc1ccc(NC(C)=O)cc1` (stereo not given), the “activity change, negative = inhibition” value is 3.79% (inactive).

Turning to `Cc1ccc(OCCn2c(CCNC(=O)c3ccco3)nc3ccccc32)cc1`, the “activity change, negative = inhibition” value is 3.39% (inactive).

With `COc1cccc(CNc2ccc(S(=O)(=O)Nc3cnc4ccccc4c3)cc2)c1O`, the “activity change, negative = inhibition” value is -3.65% (inactive).

Consider `Cc1ccc(NS(=O)(=O)c2cc3c(cc2F)NC(=O)CC3)cc1C`, for which the “activity change, negative = inhibition” value is -0.372% (inactive).

On to `N#Cc1nc(NCCO)nc(Nc2ccccc2)n1`, for which the “activity change, negative = inhibition” value was 9.11% (inactive).

For `COc1ccc(N2C[C@]34C=C[C@H](O3)C(C(=O)O)C4C2=O)cc1` (stereo not given in full), the “activity change, negative = inhibition” value is -3.16% (inactive).

As for `N#Cc1cccc(NC(=O)Nc2nnc(-c3ccncc3)s2)c1`, the “activity change, negative = inhibition” value is 3.15% (inactive).

As for `Cc1cc(C)n2ncc(C(=O)Nc3ccccc3C)c2n1`, the “activity change, negative = inhibition” value was 0.279% (inactive).

For `COc1ccc(C2Nc3ccccc3C(=O)N2Cc2cccc(-c3ccccc3)c2)cc1COc1ccc(NC(C)=O)cc1` (stereo not given), the “activity change, negative = inhibition” value is 4.1% (inactive).

On to `Cc1nc(-c2ccc([S+](=O)([O-])N3CCN([S+](=O)([O-])c4c(F)cccc4F)CC3)s2)cs1`, for which the “activity change, negative = inhibition” value was -4.39% (inactive).

Regarding `Cn1c2cc(Br)sc2c2cnn(Cc3ccccc3F)c(=O)c21`, the “activity change, negative = inhibition” value is 1.15% (inactive).

As to `O=C(N1CCc2ccc(S(=O)(=O)N3CCN(S(=O)(=O)c4ccc5c(c4)OCCO5)CC3)cc2C1)C(F)(F)F`, the “activity change, negative = inhibition” value was 4.53% (inactive).

`Cc1cc(C)nc(NC(=S)N2CCN(Cc3cccc4ccccc34)CC2)c1`: the “activity change, negative = inhibition” value is -18.4% (inactive).

Regarding `Cc1ccc(NS(=O)(=O)c2cccc(C(=O)O)c2)cc1C`, the “activity change, negative = inhibition” value is -1.51% (inactive).

On to `N#CN1CCC(NC(=O)c2ccc(F)cc2)CC1`, for which the “activity change, negative = inhibition” value is -2.65% (inactive).

On to `Cc1nc(CNc2ncnc3ccc(-c4oc(-c5ccccc5)nc4C)cc23)cs1`, for which the “activity change, negative = inhibition” value was -2.42% (inactive).

Consider `Cc1ccc(NS(=O)(=O)c2ccc(F)cc2)cc1C`, for which the “activity change, negative = inhibition” value was 1.76% (inactive).

With `COc1ccc([S+](=O)([O-])N2CCCN([S+](=O)([O-])c3ccc(OC)c(N)c3)CC2)cc1N`, the “activity change, negative = inhibition” value was -0.27% (inactive).

On to `COc1cccc(-c2nnc3n2N=C(c2cc(OC)ccc2OC)CS3)c1`, for which the “activity change, negative = inhibition” value is 0.905% (inactive).

`Cc1nnc2sc(-c3cccc(NC(=O)c4ccc(-c5cccc(Cl)c5)o4)c3)nn12`: the “activity change, negative = inhibition” value is -3.26% (inactive).

For the molecule `COc1ccc(NC(=O)c2[nH]c(C)c(C(C)=O)c2C)cc1S(=O)(=O)Nc1cccc(C#N)c1`, the “activity change, negative = inhibition” value is -5.17% (inactive).

With `N#Cc1ccc(C[C@H](C(=O)O)N2C(=O)c3ccc(C(=O)O)cc3C2=O)cc1`, the “activity change, negative = inhibition” value was -0.401% (inactive).

Take `Cc1ccc(NS(=O)(=O)c2cc3c(cc2/C=C/c2ccccc2)NC(=O)CO3)cc1C`: the “activity change, negative = inhibition” value is 1.45% (inactive).

`COC(=O)c1cncc(NC(=O)c2cccs2)c1`: the “activity change, negative = inhibition” value was -3.94% (inactive).

Turning to `COc1ccccc1-n1cnc2cc(C(=O)N3CCCCC3)ccc21`, the “activity change, negative = inhibition” value is 4.03% (inactive).

With `O=[S+]([O-])(Nc1ccccc1)c1ccc(NCc2cccc(C(F)(F)F)c2F)cc1`, the “activity change, negative = inhibition” value is -3.91% (inactive).

As for `Fc1cccc(-c2ccc(Nc3nc(-c4ccncc4)nc4ccccc34)cc2F)c1`, the “activity change, negative = inhibition” value is 2.21% (inactive).

Turning to `Oc1cc(NCCc2cccnc2)cc2cccnc12`, the “activity change, negative = inhibition” value was -26.1% (inactive).

For `Cc1ccc(CN(C)c2ncnc3ccc(-c4ccc5c(c4)OCO5)cc23)o1`, the “activity change, negative = inhibition” value was 3.55% (inactive).

For the molecule `CC(=O)Nc1sc2c(c1-c1ccc(N3CCN(C(C)=O)CC3)nc1)CCNC2`, the “activity change, negative = inhibition” value is -0.727% (inactive).

For `Cc1cc(C)nc(NC(=S)N2CCN(c3cc(Cl)cc(C(F)(F)F)c3)CC2)c1`, the “activity change, negative = inhibition” value was -12.4% (inactive).

As for `Cn1c2cc(C#N)sc2c2cnn(Cc3ccccc3F)c(=O)c21`, the “activity change, negative = inhibition” value is -2.87% (inactive).

With `CNc1nc(C#N)c(-c2cccc3ccccc23)o1`, the “activity change, negative = inhibition” value was 4.95% (inactive).

Regarding `N#CN/C(=N\c1nnc(-c2ccncc2)s1)Nc1ccc(F)c(C(F)(F)F)c1`, the “activity change, negative = inhibition” value is -13.1% (inactive).

Take `Cc1ccnc(NC(=S)N2CCNCC2)c1`: the “activity change, negative = inhibition” value is -1.7% (inactive).

Consider `CC(Nc1nc(-c2ccccc2C(F)(F)F)nc2ccccc12)c1ccc(-c2cccc(C(F)(F)F)c2)cc1` (stereo not given), for which the “activity change, negative = inhibition” value was 4.58% (inactive).
